# CYP2C9 act = human CYP2C9 activators, primary screen, biochemical, luminescence | Cytochrome P450 2C9 (Homo sapiens), P11712 | recombinant CYP2C9, luciferin-H conversion; active compounds read high; factor 1 = untreated enzyme, 0 = blocked | activation factor at 5 µM | actives 1.4% (n = 96,000) | AID 1024, 2008;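 active = activation factor of 2 or more for CYP2C9 at a 5 µM dose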;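 note: 0 = sulfaphenazole-blocked wells and 1 = vehicle-only wells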
# CYP2C9 inhib = blockers of cytochrome P450 2C9 activity – biochemical, luminescence, ADME assay, primary screen. CYP2C9 Supersomes, luciferin-H conversion. actives 20% (n = 96,000). inhibition, % at 5 µM. P11712;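 active = blocking of liver enzyme CYP2C9 beyond about 50% at 5 µM, limit read from the data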
# CYP2C19 act = human CYP2C19 activators, primary screen, biochemical, luminescence; activation factor at 5 µM; 96,000 tested, under 10 active; AID 1025, 2008; recombinant CYP2C19, luciferin-H EGE luminescence; active compounds read high; 0 = fully inhibited enzyme, 1 = untreated enzyme;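 active = activation factor of at least 2 at 5 µM in the primary screen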;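 note: 0 = wells with 2.5 mM tranylcypromine and 1 = vehicle-only wells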
# Target sequence (P33261 whole entry, looked up): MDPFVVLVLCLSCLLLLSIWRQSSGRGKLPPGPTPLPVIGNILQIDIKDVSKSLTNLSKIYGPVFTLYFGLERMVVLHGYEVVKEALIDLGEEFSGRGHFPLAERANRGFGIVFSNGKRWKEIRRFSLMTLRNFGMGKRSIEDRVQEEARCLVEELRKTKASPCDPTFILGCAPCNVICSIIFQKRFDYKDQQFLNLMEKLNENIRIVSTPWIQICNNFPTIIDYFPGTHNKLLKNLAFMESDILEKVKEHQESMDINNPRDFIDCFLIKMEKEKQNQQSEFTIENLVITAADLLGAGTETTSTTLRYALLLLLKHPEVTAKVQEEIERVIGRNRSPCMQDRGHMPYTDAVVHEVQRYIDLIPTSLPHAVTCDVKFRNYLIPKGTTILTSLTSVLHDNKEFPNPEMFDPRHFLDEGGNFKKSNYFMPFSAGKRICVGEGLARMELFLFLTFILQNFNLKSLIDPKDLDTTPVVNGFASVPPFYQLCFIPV
# CYP2C19 inh = blockers of cytochrome P450 2C19 activity – biochemical, luminescence, ADME assay, primary screen. P33261. CYP2C19 Supersomes, luciferin-H EGE luminescence, 30 min. inhibition, % at 5 µM. actives 21% (n = 96,000);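 active = CYP2C19 inhibition above a set limit at 5 µM in the primary screen, cut at about 50% in these data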;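 note: plate controls were negative control wells for no effect and 2.5 mM tranylcypromine positive control for full effect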
# MRP resist rev = reversal of MRP1-mediated doxorubicin resistance, primary screen, H69AR cells, doxorubicin co-treatment | actives 0.04% (n = 85,000) | H69AR cells + 2 uM doxorubicin, CellTiter-Glo, 72 h | differential viability (reversal), % at 10 µM;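 active = viability drop by adding the cancer drug above about 55%, with treated viability meeting a 40% cutoff, limit read from the data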;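 note: viability without doxorubicin minus viability with 2 µM doxorubicin for each compound; larger differential means the compound sensitizes cells more to doxorubicin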
# MRP1 act = H69AR viability gain despite doxorubicin, primary screen, MRP-1 activator project, H69AR cells, CellTiter-Glo | viability rescue | viability increase, % at 10 µM | actives 0.61% (n = 140,000) | AID 799, 2007;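 active = viability gain under doxorubicin at or above a set limit, the compound median plus 3 SD, cut at about 4.7% in these data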;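 note: MRP-1 overexpressing cells given doxorubicin 25 µM after compound pretreatment; 18-22 h compound pretreatment then 72 h with doxorubicin before readout; 0% = doxorubicin-only wells and 100% = vehicle-treated cells without doxorubicin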
# * = called active by the depositor; nt = no result shown. Shown are actives, neighbours in structure and some others; about 21% of the full set was active somewhere.
SMILES,CYP2C9 act,CYP2C9 inhib,CYP2C19 act,CYP2C19 inh,MRP resist rev,MRP1 act
COc1ccc(C(=O)NCCc2c[nH]c3ccccc23)cc1S(=O)(=O)N1CCOCC1,0.4,60.6*,0.8,19.4,-13.5,-3.2
CCCCOC(=O)CSc1nc(N)c(C#N)c(-c2ccc(OCC)cc2)c1C#N,0.8,22.8,0.8,16.9,-18.0,0.7
O=C(CN(Cc1cccs1)C(=O)CN1C(=O)COc2ccccc21)NCc1ccco1,0.9,13.4,0.9,12.1,6.1,-3.4
Fc1ccc(-c2nc3ccncc3[nH]2)cc1,0.4,62.0*,0.5,47.3,nt,-1.9
Cc1ccc(Oc2nnc(-c3cccs3)c3ccccc23)cc1C,nt,nt,nt,nt,nt,3.1
C=CCNc1nc2ccccc2nc1NS(=O)(=O)c1cccs1,0.1,92.9*,1,-2.2,11.8,-0.8
COC(=O)C(CC(C)C)Oc1ccc2c(C)cc(=O)oc2c1 (stereo unspecified),0.4,64.7*,0.8,19.8,2.2,-2.9
O=C(Cn1nnc(-c2ccccc2F)n1)Nc1ccc(S(=O)(=O)NC2CCCC2)cc1,0.6,42.4,0.5,45.4,-13.7,1.2
O=C(Oc1ccc(N(Cc2cccs2)C2=NS(=O)(=O)c3ccccc32)cc1)c1ccco1,nt,nt,nt,nt,nt,-0.2
COc1cc2c(cc1OC)C1=C(C#N)CN(C3CCCCC3)CN1CC2,0.5,52.2*,0.3,68.3*,6.1,-1.7
CC(Oc1ccccc1)C(=O)Nc1ccccc1O (stereo unspecified),0.1,86.9*,0.1,86.8*,-11.4,-2.6
CCCCCCn1c(C)nc2c(c1=O)c1nc3ccccc3nc1n2/N=C/c1ccco1,0.3,74.5*,1,2.3,-0.2,-1.9
CCc1nnc(NC(=O)Cn2c(=O)oc3ccccc32)s1,0.3,72.7*,0.4,63.7*,0.9,1.1
O=S(=O)(NCCc1cn2ccccc2n1)c1ccc2c(c1)OCCO2,1.2,-18.4,0.3,69.6*,22.6,-2.0
O=C(Nc1ccccc1)NC1(C(=O)NCc2cccs2)CCCCC1,0.4,63.3*,0.9,12.6,nt,-1.0
O=C(COc1ccc(Br)cc1)N1CCN(c2ccccc2)CC1,0.6,36.7,0.3,70.6*,9.8,1.6
CCOC(=O)C1C(=O)NC(SCC(=O)Nc2nccs2)=C(C#N)C1c1ccccc1OCC (stereo unspecified),nt,nt,nt,nt,-2.9,-4.7
N#Cc1nc(COc2ccc(Cl)cc2Cl)oc1N1CCN(c2ccccc2)CC1,0.6,42.4,0.4,58.5*,20.3,2.6
COc1ccccc1-c1nnc(SCC(=O)NC2CCCCC2)o1,1.9,-93.4,0.5,53.8*,-8.9,-2.6
N#Cc1c(NC(=O)CSc2ncnc3sccc23)oc(-c2ccco2)c1-c1ccco1,0.2,83.6*,0.7,26.3,-23.6,-1.0
COc1ccc2nc(/C=N/NC(=O)[C@H](C)NC(=O)OC(C)(C)C)ccc2c1,nt,nt,nt,nt,nt,-0.4
CCOCCOC(=O)C1=C(C)NC2=C(C(=O)CC(c3cccs3)C2)C1c1ccsc1 (stereo unspecified),0.7,33.8,0.8,18.6,-0.1,-2.0
O=C(NCCO)C1(c2ccc(Cl)cc2)CCCC1,0.8,17.9,0.5,47.4,nt,-0.6
CCN(CC)c1ccc(NC(=O)c2cccnc2)cc1,0.8,22.2,0.6,36.5,-25.8,-3.2
CC1CCC2(CC1)NC(=S)N(c1ccccc1)N2 (stereo unspecified),0.9,9.1,0.5,54.2*,0.9,-0.7
SMILES,CYP2C9 act,CYP2C9 inhib,CYP2C19 act,CYP2C19 inh,MRP resist rev,MRP1 act
CC(C)CCNc1nc2c(c(=O)n(Cc3cccc(F)c3)c(=O)n2C)n1C,0.2,84.7*,0.1,88.0*,12.5,-0.7
CCCn1c(=O)c(C(=O)Nc2cnccn2)c(O)c2ccccc21,1.3,-25.2,1.2,-16.4,-0.9,nt
COCCOC(=O)C1=C(C)NC2=C(C(=O)CCC2)C1c1cc2c(cc1Br)OCO2 (stereo unspecified),0.2,78.7*,0,96.4*,4.9,-0.8
CC(C)(C)C(=O)c1cn(CC(=O)NCc2ccc3c(c2)OCO3)c2ccccc12,0.5,50.5*,0.5,52.7*,8.0,-3.8
N#CC1=C(N)n2c(s/c(=C\c3ccco3)c2=O)=C(C#N)C1c1ccco1 (stereo unspecified),0.5,51.3*,0.9,5.4,-4.3,-3.4
COc1cccc(CNC(=O)Nc2cccs2)c1,0.5,53.9*,0.1,86.0*,-4.0,-3.1
Cc1cc(Cl)ccc1OCC(=O)N/N=C1\CC2C=CCC12 (stereo unspecified),nt,nt,nt,nt,nt,-1.0
CCNC(=O)CC1C(=O)N(c2ccc(F)cc2)C(=O)N1CCC(C)C (stereo unspecified),1,-4.6,0.9,10.6,1.7,-0.5
Cc1ccnc(NC(=O)c2cc(S(=O)(=O)N3CCCCC3)ccc2Cl)c1,0.1,88.4*,0.6,39.3,-14.3,2.7
Cc1cc(NC(=O)CSCC(=O)N(c2cccc(Cl)c2)C(C(=O)NC2CCCCC2)c2ccc(O)c(O)c2)no1 (stereo unspecified),nt,nt,nt,nt,nt,0.4
COc1cccc(C(=O)Nc2ccc(NC(=O)C(C)(C)C)cn2)c1,1.1,-12.8,1,-3.0,-1.5,-0.8
COc1ccccc1N1CCN(C(=O)COc2ccc(Cl)cc2)CC1,0.5,51.8*,0.2,80.5*,-1.5,6.6*
O=C(CCn1c(=O)oc2ccccc21)NCc1cccs1,nt,nt,nt,nt,9.8,0.2
Cc1n(CC(O)COC2CCCCC2)c2ccccc2[n+]1C (stereo unspecified),nt,nt,nt,nt,4.8,2.7
CCCOCCOC(=O)C1=C(C)NC(=O)NC1c1cc(Cl)c(O)c(OC)c1 (stereo unspecified),1,3.1,0.9,6.4,10.6,0.8
CCOc1cc(C#N)c(NC(=O)c2cccnc2Cl)cc1OCC,0.3,65.4*,1.1,-7.0,13.2,-1.1
CCCc1nc(N2CCCC2)c(C#N)c2c1CCCC2,0.3,73.4*,0.6,43.4,-23.5,0.1
CCn1c(SCC(=O)Nc2oc(-c3ccccc3)c(-c3ccccc3)c2C#N)nnc1-c1ccco1,0,96.5*,0.1,94.4*,-8.2,-3.2
CC(C)(C)NC(=O)COC(=O)/C=C/c1ccccc1[N+](=O)[O-],0.9,12.3,0.9,13.7,nt,-1.0
CCC(C(=O)N1CCc2ccccc2C1)n1nc(C)n2c(cc3occc32)c1=O (stereo unspecified),0.3,69.1*,0.3,67.5*,nt,-4.0
O=C(Nc1ccc(N2CCOCC2)cc1)c1cn2ccccc2n1,0.7,33.8,0.4,60.0*,nt,-0.4
Cc1ccc(F)cc1NC(=O)c1ccc(NS(=O)(=O)c2ccc(Br)s2)cc1,nt,nt,nt,nt,nt,-1.4
CNC(=O)N(O)C1N(c2ccccc2)C(=S)SC1(C)C (stereo unspecified),nt,nt,nt,nt,nt,-2.3
CC1=C(C(=O)Nc2ccccc2)C2(CCCCC2)C(C#N)=C(S)N1,0.2,83.6*,0.3,68.3*,12.8,-1.3
CC(=O)N1CCC2(CC1)C(C#N)=C(N)OC1=C2C(=O)CC(C)(C)C1,1.2,-19.3,1.1,-7.8,-6.2,-1.4

# Screening results deposited in PubChem by several laboratories.
